Experimental data published in the supplement of paper PMC6555819.

What was measured:
Experiment in all cases: PBM binding z-score (relative to random genomic background probes); higher = stronger binding; sequences stand for … in GC…GCGATTGACAGCGTAGAATGAAGG
[1] = test system: RARb homodimer (NR concentration 270 nM)
Summary of the method: (§1)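 Custom Agilent 4×180K protein-binding microarrays carried double-stranded probes, each with a 34-nt variable region. These regions held direct-repeat seeds, single-nucleotide variants, half-site ablations and random human genomic background sequences. Ligand-free nuclear receptor dimers were incubated on the arrays for 1 h, antibodies against each partner (one per run) detected binding, and scanned fluorescence was regression-normalized. Binding z-scores take the random background probes as reference.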

[2] = test system: RARg:RXRa (NR concentration 270 nM, RXRa partner concentration 90 nM)
Summary of the method: as §1

[3] = test system: RARg homodimer (NR concentration 270 nM)
Summary of the method: as §1

[4] = test system: RXRa DBDmut IVT, anti-RXR (DBD mutation: RXRa K156A/R161A, NR concentration 90 nM)
Summary of the method: as §1

[5] = test system: RXRa homodimer (NR concentration 180 nM)
Summary of the method: as §1

[6] = test system: THRa:RXRa (NR concentration 90 nM, RXRa partner concentration 90 nM)
Summary of the method: as §1

[7] = test system: THRa homodimer (NR concentration 90 nM)
Summary of the method: as §1

[8] = test system: VDR homodimer (NR concentration 270 nM)
Summary of the method: as §1

Sequence | PBM binding z-score [1] | PBM binding z-score [2] | PBM binding z-score [3] | PBM binding z-score [4] | PBM binding z-score [5] | PBM binding z-score [6] | PBM binding z-score [7] | PBM binding z-score [8]
ATATGTAGGTTACATCCGGGTCATTCTGGCTATG | 2.67 | 3.21 | 1.93 | 1.51 | 3.1 | 3.63 | 2.37 | 2.5
TAGCCTAGGTCATGGGCCAGTTTACCACGCGAAC | 3.04 | 4.68 | 4.8 | 0.567 | 4 | 3.22 | 1.42 | 0.669
CGACCTAGGTCAAAGGACAGTGAAAGGCGACGTA | 3.13 | 4.74 | 5.05 | 1.69 | 4 | 2.86 | 0.639 | 0.41
CTAACTAGGTCACCAGGACAGTGAAGAGGTTGGA | 3.4 | 4.69 | 5.53 | 1.67 | 3.98 | 3.51 | 2.16 | 0.856
CTATATAGGTTAAGGGGGTCATTCAGTTTGAAAG | 3.8 | 5.72 | 4.34 | 2.61 | 6.69 | 4.18 | 1.99 | 6.17
AGAATGAGGTTAAGATTAGGGAAACAGAATACAT | 0.693 | 1.98 | 1.56 | 1.13 | 2.57 | 2.63 | 0.72 | 0.435
CAAACTAGGTCAAAGGTCAGAGTCGAGCCAACCA | 5.01 | 8.13 | 6.87 | 2.57 | 9.54 | 4.59 | 1.56 | 2.39
CTCCAAAGGTCGGTTGAGGTGAGTATACGGATAA | 2.61 | 2.87 | 2.9 | 0.951 | 2.46 | 5 | 1.56 | 0.508
CGAACTAGGTCACCAGGACTGTGAAGAGGTTGGA | 3.39 | 4.54 | 5.16 | 1.46 | 3.6 | 3.24 | 1.3 | 0.447
CGAAATAGGTCAAAGGACAGTGAAAGGCGACGTA | 3.4 | 4.97 | 5.11 | 1.3 | 4.58 | 2.4 | -0.113 | 0.355
CGAACTAGGTCAAATGACAGTGAAAGGCGACGTA | 2.7 | 4.37 | 4.97 | 2.03 | 3.11 | 2.6 | 0.29 | 0.337
TAGCCTAGGTCAGATCGGGCCAGTCTACGCTATA | 2.16 | 2.51 | 3.36 | -0.601 | 1.31 | 4.1 | -0.0683 | -0.368
CCGAGTAGGTCACGAGGGGGCATTCAGTGCGAAT | 4.35 | 6.3 | 6.32 | 2.29 | 5.11 | 4.54 | 0.959 | 3.61
TATACAGGATCAAAGGCCAGAGTACGAATGTCGA | 0.878 | 0.959 | 1.02 | -0.32 | 0.857 | -0.0517 | -0.472 | 0.376
CGAACTAGGACATCCAGGACAGTGAATACATTGA | 0.243 | 0.252 | 0.695 | 0.592 | 0.0939 | 1.78 | 1.4 | 0.467
TTACCAAGGTGAAAGGTCGTTGAAGCACGCCTTG | 2.64 | 4.3 | 2 | 0.879 | 5.84 | 3.57 | 0.624 | 1.29
TCGAGTAGGTTACGGGGGCATTTAGGGATGAAGA | 2.32 | 3.47 | 2.58 | 2.03 | 2.73 | 4.01 | 1.4 | 3.52

Sequence | PBM binding z-score [1] | PBM binding z-score [2] | PBM binding z-score [3] | PBM binding z-score [4] | PBM binding z-score [5] | PBM binding z-score [6] | PBM binding z-score [7] | PBM binding z-score [8]
ATCGAACGGTCGAGGTGAGTATAGAGAAAGGGAA | 0.591 | 0.56 | 1.16 | -0.533 | 0.211 | 1.06 | 0.0248 | -0.386
ATCGAAAGGTCGAAGGTGAGTCTACCCACCCGAA | 2.48 | 4.41 | 3.67 | 0.805 | 5.11 | 2.24 | -0.0307 | 0.891
CCGACTAGGTTACGAGGGGGCATTCAGTGCGAAT | 2.21 | 2.97 | 2.26 | 1.5 | 1.62 | 3.52 | 0.757 | 3.12
TCCAGTAGGTTACGGGGGCATTCAGGGATGAAGA | 2.45 | 3.99 | 3.38 | 2.49 | 3.03 | 3.96 | 1.63 | 3.69
CCAGACAGGTGAAAGGTAACTCCGTCTGGTACGC | 0.693 | 1.23 | 0.537 | -0.24 | 2.07 | 0.859 | -0.16 | -0.193
TATACAGGGTCTAAGGCCAGAGTACGAATGTCGA | 0.78 | 0.921 | 1.04 | 0.336 | 0.544 | 1.05 | 0.535 | 1.12
CGAACTAGGTCACCAGGACAGTCAAGAGGTTGGA | 3.44 | 4.37 | 5.18 | 1.24 | 3.33 | 3.46 | 1.89 | 0.612
AGAATGAGGTTAACAAAGATCAGGGAAACGCTTG | 0.892 | 2.1 | 1.73 | 1.27 | 2.69 | 2.57 | 0.682 | 0.0806
ACTAGCAGGCCAAAGGTCACTCAAGATTAGTCCG | 4.87 | 6.14 | 5.41 | 0.861 | 6.31 | 3.6 | 0.91 | 1.58
CTATGTAGGTTAAGGGGGTTATTCAGTTTGAAAG | 2.15 | 2.55 | 1.56 | 1.43 | 2.57 | 2.53 | 1.4 | 3.24
CAAACTAGGTCACGAAAGGTCAAAGTGGAATGAC | 5.92 | 7.79 | 8.41 | 2.4 | 8.35 | 5.24 | 2.81 | 3.84
ACTAGTAGGCCAAGGGTCACTCAAGATTAGTCCG | 3.88 | 4.22 | 4.21 | 0.602 | 4.54 | 2.6 | 0.197 | 1.36
ATATGTAGGTTAGCTGGCGTCATTCAGACTAGGC | -0.15 | 0.427 | 0.556 | -0.166 | 0.485 | -0.223 | -0.829 | -0.39
CGAACTAGGTCAAAGGACAGTGAAAGGCGACGTA | 2.83 | 3.94 | 4.27 | 1.3 | 3.33 | 2.58 | 0.464 | 0.47
GATACAGGGTCAAGGCCAGAGTACGCGTATTGAT | 3.46 | 5.41 | 4.92 | 2.66 | 5.69 | 3.52 | 1.35 | 2.91
ATCGAATGGTCGAAGGTGAGTATACCCACCCGAA | 0.0928 | 0.392 | 0.497 | -0.884 | 0.585 | 0.0175 | -0.459 | -0.194
CGTCCAAGGTCATAAGAGGTCAGTGAAGACAGAT | 5.16 | 7.1 | 7.88 | 4.16 | 7.05 | 5.23 | 3.25 | 5.57
